# An excerpt weighted towards active compounds, which were near 1.7% of everything screened.
# Y pestis TopoI – Yersinia pestis topoisomerase I inhibitors, primary screen, biochemical, cleavage product accumulation, plate reader, single point | Y. pestis Topo-I cleavage product accumulation | activity, % at 10 µM | 0.064% of 360,000 active; in the data active means activity above about 50%, passing the limit was not always enough; inconclusive means no clear call, values can overlap the other calls
# PrP 5UTR inh – inhibition of PrP 5' UTR reporter expression; cell-based PrP 5' UTR mRNA reporter, plate reader; inhibition, % (test concentration not listed); 0.35% of 340,000 active; AID 488862, 2010; in the data active means inhibition above about 52%
# PrPC TRFRET – inhibitors of human cell surface prion protein PrPC, primary screen, cell-based, TR-FRET; Major prion protein (Homo sapiens), P04156; 0.43% of 370,000 active; AID 720596, 2013; inhibition, % at 13.8 µM; TR-FRET read-out; in the data active means inhibition above about 24%
# BJeLR lethal – MLPCN primary cell-based screen for lethality selective to Ras in HRASV12 cells; 0.17% of 300,000 active; AID 1554, 2009; inhibition, % (concentration not given with the values); BJeLR (HRASV12) viability, CellTiter-Glo ATP luminescence, 48 h; in the data active means inhibition above about 50%; inconclusive means no clear call, values can overlap the other calls
# PriA SSB inh – inhibitors of Klebsiella pneumoniae PriA binding to SSB C-terminal tail, primary screen, biochemical, AlphaScreen | AlphaScreen SSBct-PriA binding, biotinylated peptide | AID 1272365, 2023 | inhibition, % at 33 µM | 0.6% of 430,000 active; in the data active means inhibition mostly above about 37%, no sharp cut-off; inactive means mostly below about 20%
# PfHsp40 rescue – rescue of yeast from PfHsp40 toxicity, primary screen, S. cerevisiae, ATP luminescence. S. cerevisiae expressing PfHsp40, growth rescue. growth rescue, % at 12.5 µM. 0.68% of 340,000 active; in the data active means growth rescue above about 28%, passing the limit was not always enough; inconclusive means no clear call, values can overlap the other calls;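 further: yeast W303a lacking pdr1 and pdr3 grown in galactose medium; growth measured after three days at 30 °C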
# PrP 5UTR single – prion 5' UTR mRNA inhibition, cherry-pick retest; 48% of 1,100 active; cell-based prion protein 5' UTR reporter, plate reader; inhibition, % at 2.5 µM; AID 504592, 2011; shares compounds with PrP 5UTR inh; in the data active means inhibition above about 54%; inconclusive means no clear call, values can overlap the other calls
# Numbers stand for hits; . = inactive; ? = inconclusive; / = no result shown.
SMILES,Y pestis TopoI,PrP 5UTR inh,PrPC TRFRET,BJeLR lethal,PriA SSB inh,PfHsp40 rescue,PrP 5UTR single
C=CCn1c(O)c(C=Nc2ccc(OC)cc2C)c(=O)[nH]c1=O,.,55,.,.,.,.,.
O=C(/C=C/c1ccccc1)Nc1cccc(C(=O)O)c1,.,80,.,.,.,.,82
Cc1ccc(Nc2nc(-c3c(C)nc4ccccn34)cs2)cc1,.,59,39,.,.,.,83
O=C(Nc1nc(-c2ccco2)cs1)c1cccc(Oc2ccccn2)c1,/,/,/,/,.,/,/
C=CCn1c(SCC(=O)Nc2ccccc2C(F)(F)F)nc2scc(-c3ccc(C)o3)c2c1=O,/,/,/,/,.,/,/
CCc1nnc(NC(=O)CSc2nc(-c3ccccc3F)nc3c2c(=O)n(C)c(=O)n3C)s1,/,/,/,/,.,/,/
Cc1cnc(NC(=O)c2ccc3c(c2)OCCO3)s1,.,81.3,.,/,.,.,72.8
CCOC(=O)c1ccsc1NC(=O)c1ccc(N2C(=O)CCC2=O)cc1,/,/,/,/,.,/,/
COc1cc(C(=O)Nc2ccncc2)cc(OC)c1OC,.,.,.,.,.,.,/
CNC(=O)Oc1ccc(-c2cn3cc(C)ccc3n2)cc1,.,57,.,.,.,.,54
Cc1cc(F)ccc1S(=O)(=O)N1CCCOC1CNC(=O)C(=O)NCc1ccccc1Cl (stereo not given),/,/,/,/,.,/,/
CC(C)C[C@H]1CNC(=S)N1C[C@H]1CCCN1C[C@H](Cc1ccccc1)N1C[C@H](Cc2ccc(O)cc2)N(CC2CCCCC2)C1=S,/,/,.,/,/,/,/
COc1ccccc1N1CC(C(=O)Nc2nnc(SCC(=O)N3CCCCCC3)s2)CC1=O (stereo not given),/,/,/,/,.,/,/
CN(C)C(CNC(=O)C(=O)Nc1nccs1)c1cccc2ccccc12 (stereo not given),/,/,/,/,.,/,/
COc1cc2c(c(OC)c1OC)-c1ccc(SC)c(=O)cc1C(NC(=O)c1ccccc1)CC2 (stereo not given),.,56,.,/,.,.,83
COC(C)(CNC(=O)NC1CCCC1)c1cccc(Cl)c1 (stereo not given),/,/,/,/,.,/,/
Cc1cc(Nc2ccccc2)nn1C(=O)c1ccc(Br)cc1,.,.,.,.,.,.,/
Cc1ccsc1/C=N/Nc1cccc(C(=O)O)c1,.,72,.,/,/,.,68
COC(C(=O)C(O)C(C)O)C1Cc2cc3cc(OC4CC(OC5CC(O)C(O)C(C)O5)C(O)C(C)O4)c(C)c(O)c3c(O)c2C(=O)C1OC1CC(OC2CC(OC3CC(O)C(OC)C(C)O3)C(O)C(C)O2)C(O)C(C)O1 (stereo not given),.,70,.,/,.,.,71
CC(=N/O)/C(=N\O)c1ccc(C)o1,.,.,.,.,/,242.2,/
CN(C)S(=O)(=O)c1ccc(C(=O)NCC2CC2(Cl)Cl)cc1 (stereo not given),.,63,.,.,.,.,.
CCN(CCCl)c1cc(CN(C)C)cc(NC(=O)c2ccc(C(=O)Nc3cc(CN(C)C)cc(N(CC)CCCl)c3)cc2)c1,.,95,.,/,.,.,91
COc1ccc(-c2noc(-c3cc(-c4ccc(Cl)cc4)n[nH]3)n2)cc1,/,/,/,/,.,/,/
Cc1ccc2nc(-c3ccc4c(c3)OCCO4)cn2c1,.,89,.,.,.,.,79
O=C(Nc1ccc(SC(F)F)cc1)c1ccc(Cl)c([N+](=O)[O-])c1,/,/,/,/,.,/,/
SMILES,Y pestis TopoI,PrP 5UTR inh,PrPC TRFRET,BJeLR lethal,PriA SSB inh,PfHsp40 rescue,PrP 5UTR single
CC(C)c1nnc(NC(=O)c2ccc3c(c2)OCO3)s1,.,53.9,.,.,.,.,?
COc1cccc(C(=O)Nc2cc(C)nn2-c2nc3c(cnn3-c3ccc(C)cc3)c(=O)[nH]2)c1OC,/,/,/,/,.,/,/
CC(C)C[C@H]1CNC(=S)N1CC1CCCN1C[C@H](Cc1ccc(O)cc1)N1C[C@H](Cc2ccccc2)N(CC2CCCCC2)C1=S (stereo not given in full),.,67,.,/,.,.,.
NC(=S)N/N=C/c1coc2cc(Br)ccc2c1=O,.,.,.,.,/,.,/
COc1ccc(-c2noc(CCC(=O)O)n2)cc1,.,.,.,.,.,.,/
COc1ccc(C(=O)Nc2cc(C)nn2-c2ccccc2)cc1OC,/,/,/,/,.,/,/
Brc1ccc(N=Nc2ccc3ccccc3n2)cc1,.,82,.,.,.,.,80
O=C(Nc1ccc([N+](=O)[O-])cc1)C(=O)Nc1cccc(C(=O)O)c1,.,88,.,.,.,.,92
Oc1ccccc1-c1n[nH]c(-c2ccccc2O)n1,.,69,.,/,.,.,.
O=C1OCCN1C(=O)[C@H]1[C@H](c2ccccc2)C(c2ccc(F)cc2)=NN1c1ccc(Br)cc1,.,67,.,/,.,.,.
CCOC(=O)C1=C(C)Nc2ncnn2C1c1ccoc1 (stereo not given),/,/,/,/,.,/,/
COc1ccc(S(=O)(=O)NCc2cc(=O)n(C)c(=O)n2C)cc1C,.,.,.,.,.,41.0,/
COc1ccc(-[n+]2c(C)cc(/C=C3\Sc4ccccc4N3C)cc2C)cc1,.,66,.,.,/,?,?
O=C(/C=C/c1ccco1)Nc1scc(-c2ccccc2)c1C(=O)O,.,.,.,.,.,.,/
O=C(NCc1ccc2c(c1)OCO2)c1cn(C[C@H](O)c2ccccc2F)nn1,/,/,/,/,.,/,/
CC(=O)c1c(C)[nH]c(C(=O)Nc2nc(C)cs2)c1C,.,65,.,.,.,.,.
COc1ccc(/C=C2\SC(=O)N(CCCC(=O)Nc3cc(Cl)ccc3C(=O)O)C2=O)cc1,.,92,.,/,.,.,83
CCSc1ccccc1C(=O)Nn1cnc2c(cnn2-c2ccc(C)c(C)c2)c1=O,/,/,/,/,.,/,/
COCCCn1c(=NC(=O)c2ccccc2)c(C#N)cc2c(=O)n3cccc(C)c3nc21,.,66,.,.,.,.,.
Nc1nc(C2CC(=O)OC23CCCCC3)cs1 (stereo not given),.,.,.,.,.,.,/
Cc1ccc(/C=C2\SC(=S)N(CCCC(=O)NNC(=O)c3ccccc3O)C2=O)cc1,.,53,.,.,.,.,75
CCn1ccc(C(=O)Nc2nnc(-c3ccccc3OC)o2)n1,/,/,/,/,.,/,/
O=C(Cc1ccc(F)cc1)NCCn1ccn2nccc12,/,/,/,/,.,/,/
CN1CCN(c2ccc([N+](=O)[O-])c3no[n+]([O-])c23)CC1,.,79.2,.,71.5,/,.,85.9
N=C(N)SCCCCC(=O)O,/,/,/,/,.,/,/
CCOC(=O)c1c(-c2cccs2)csc1NC(=O)CN1CCCCC1C (stereo not given),/,/,/,/,.,/,/
CC(=O)O[C@H]1C(=O)[C@@]2(C)C([C@H](OC(=O)c3ccccc3)[C@]3(O)C[C@H](OC(=O)[C@H](O)[C@@H](NC(=O)c4ccccc4)c4ccccc4)C(C)=C1C3(C)C)[C@]1(OC(C)=O)CO[C@@H]1C[C@H]2O (stereo not given in full),.,56,.,.,.,.,68
COc1cc2nc(C3CCC3)nc(N3CCN(c4ccccn4)CC3)c2cc1OC,.,.,/,.,.,.,/
COc1ccc(-c2nsc3c(N4CCCCC4C)ncnc23)cc1 (stereo not given),.,87.3,.,.,.,.,82.7
CCOC(=O)c1cnn(-c2ccccc2)c1NC(=O)CN1CCOCC1,.,74,.,.,.,.,.
